Experimental data: PubChem BioAssay (EPA / NIEHS)
Values joined by “and” are separate entries in the source; they are usually repeats but may differ in a detail not shown here. Equal values may be shown once. Some compounds were tested as several samples or in several runs, with calls that do not always agree. Active and inactive are the calls of the source. Rule for the calls: active = hit-call score of the fitted dose curve at least 0.9, where 1 is the maximum; inactive = score below 0.9.

Assays:
[1] = ATG_EGR_CIS: Attagene CIS-FACTORIAL HepG2 Assay for human Early Growth Response 1 (EGR1) (AID 2282938); conditions: HepG2 Attagene CIS-FACTORIAL EGR reporter mRNA; actives raise or lower the signal
Outline: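 Read-out: fluorescent reporter-mRNA fragments resolved by capillary electrophoresis after RT-PCR, 24 h post-dose in transiently transfected HepG2. Endogenous transcription-factor activity reported via cis-element-regulated reporter units; gain or loss fitted relative to DMSO.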

[2] = ATG_M_19_CIS: Attagene CIS-FACTORIAL HepG2 Assay for M19 Transcription Factor (Internal Marker) (AID 2282939); conditions: HepG2 Attagene CIS-FACTORIAL M19 internal marker reporter; actives raise or lower the signal
Outline: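 HepG2 cells transiently transfected with cis-regulated multiplexed reporter units, dosed 24 h. Reporter mRNA quantified by RT-PCR and capillary electrophoresis; internal background marker fitted bidirectionally versus DMSO.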

[3] = ATG_ERE_CIS: Attagene CIS-FACTORIAL HepG2 Assay for Estrogen Response Element (ERE) (AID 2282940); conditions: HepG2 ERE cis-reporter, Attagene RNA transcript; actives raise or lower the signal
Outline: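 HepG2 cells transiently transfected with multiplexed cis-element reporter units, measuring endogenous transcription factor activity; ERE reporter mRNA quantified after 24 h exposure by RT-PCR, fluorescent labelling, HpaI digestion and capillary electrophoresis. Bidirectional change versus DMSO.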

[4] = ATG_Ets_CIS: Attagene CIS-FACTORIAL HepG2 Assay for human Erythroblast Transformation Specific (ETS) (AID 2282941); conditions: HepG2 ETS cis-reporter transcription; AC50: actives raise or lower the signal unless noted; outcome: actives raise or lower the signal unless noted
Outline: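 Multiplexed reporter transcript profiling: HepG2, 24 h treatment, total RNA to cDNA, PCR, 6-FAM labelling, HpaI cut, capillary electrophoresis. Gain- or loss-of-signal fitted against DMSO.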

[5] = molecular target: Hepatocyte nuclear factor 3-beta (Homo sapiens) (UniProt Q9Y261); experiment: ATG_FoxA2_CIS: Attagene CIS-FACTORIAL HepG2 Assay for human Forkhead box A2 (FOXA2) (AID 2282942); conditions: HepG2 cis-reporter transcription factor activity, 24 h; actives raise or lower the signal
Sequence of Hepatocyte nuclear factor 3-beta (Homo sapiens) (Q9Y261 whole entry, looked up): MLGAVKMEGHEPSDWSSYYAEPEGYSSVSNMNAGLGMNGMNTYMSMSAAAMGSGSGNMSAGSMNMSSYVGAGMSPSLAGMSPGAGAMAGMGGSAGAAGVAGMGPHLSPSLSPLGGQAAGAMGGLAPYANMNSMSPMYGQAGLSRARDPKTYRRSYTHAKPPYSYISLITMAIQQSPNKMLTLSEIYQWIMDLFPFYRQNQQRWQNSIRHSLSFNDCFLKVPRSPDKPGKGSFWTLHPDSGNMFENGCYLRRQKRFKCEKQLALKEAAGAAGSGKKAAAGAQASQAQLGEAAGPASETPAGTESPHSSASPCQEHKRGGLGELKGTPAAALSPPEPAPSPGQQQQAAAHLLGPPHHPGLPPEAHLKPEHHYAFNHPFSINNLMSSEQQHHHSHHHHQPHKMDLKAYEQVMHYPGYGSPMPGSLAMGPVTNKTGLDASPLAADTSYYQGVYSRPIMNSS
Outline: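 Readout: fluorescent reporter transcripts resolved by capillary electrophoresis after RT-PCR. Transiently transfected HepG2, 24 h compound exposure, endogenous TF activity at cis promoter elements. Gain or loss of signal fitted relative to DMSO.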

[6] = ATG_FoxO_CIS: Attagene CIS-FACTORIAL HepG2 Assay for human Forkhead box O (FoxO) (AID 2282943); conditions: HepG2 Attagene cis-reporter, FoxO element, mRNA; actives raise or lower the signal
Outline: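 Endogenous transcription factor activity read from multiplexed cis-promoter reporter transcripts in transiently transfected HepG2, 24 h after dosing. Reporter RNA measured via RT-PCR plus capillary electrophoresis of FAM-labeled products; gain or loss relative to DMSO.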

[7] = ATG_GATA_CIS: Attagene CIS-FACTORIAL HepG2 Assay for human GATA Binding Protein (AID 2282944); conditions: HepG2 GATA cis-element reporter, Attagene multiplex mRNA; actives raise or lower the signal
Outline: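 HepG2 cells transiently transfected with multiplexed cis-element reporter units measure endogenous GATA activity; after 24 h compound exposure, reporter mRNA quantified by RT-PCR and capillary electrophoresis. Changes fitted in both directions vs DMSO.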

[8] = ATG_GLI_CIS: Attagene CIS-FACTORIAL HepG2 Assay for human Zinc Finger Protein GLI1 (AID 2282945); conditions: HepG2, Attagene cis-factorial reporter mRNA, GLI element; actives raise or lower the signal
Outline: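 Bidirectional curve fits relative to DMSO, using reporter mRNA levels from RT-PCR plus capillary electrophoresis. Cells were HepG2 transiently carrying cis-regulated reporter constructs, harvested 24 h after dosing.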

[9] = ATG_M_32_CIS: Attagene CIS-FACTORIAL HepG2 Assay for M32 Transcription Factor (Internal Marker) (AID 2282949); conditions: HepG2 Attagene cis-factorial M32 reporter, mRNA; actives raise or lower the signal;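 note: background control marker of the multiplexed CIS panel rather than a real target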
Outline: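 HepG2 transfectants (cis-regulated reporter transcription units) dosed 24 h. Reporter mRNA by RT-PCR plus CE, analysed as gain or loss relative to DMSO.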

[10] = ATG_M_06_CIS: Attagene CIS-FACTORIAL HepG2 Assay for M06 Transcription Factor (Internal Marker) (AID 2282950); conditions: HepG2 Attagene CIS-FACTORIAL M06 internal marker reporter; actives raise or lower the signal
Outline: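 Internal background marker within multiplexed cis-reporter HepG2 system. Cells transiently transfected, dosed 24 h; reporter mRNA measured by RT-PCR, HpaI digestion and capillary electrophoresis. Bidirectional fit relative to DMSO.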

[11] = molecular target: Heat shock factor protein 1 (Homo sapiens) (UniProt Q00613); experiment: ATG_HSE_CIS: Attagene CIS-FACTORIAL HepG2 Assay for human Heat Shock Transcription Factor 1 (HSE) (AID 2282953); conditions: HepG2 HSE cis-reporter, Attagene RNA transcription; actives raise or lower the signal
Sequence of Heat shock factor protein 1 (Homo sapiens) (Q00613 whole entry, looked up): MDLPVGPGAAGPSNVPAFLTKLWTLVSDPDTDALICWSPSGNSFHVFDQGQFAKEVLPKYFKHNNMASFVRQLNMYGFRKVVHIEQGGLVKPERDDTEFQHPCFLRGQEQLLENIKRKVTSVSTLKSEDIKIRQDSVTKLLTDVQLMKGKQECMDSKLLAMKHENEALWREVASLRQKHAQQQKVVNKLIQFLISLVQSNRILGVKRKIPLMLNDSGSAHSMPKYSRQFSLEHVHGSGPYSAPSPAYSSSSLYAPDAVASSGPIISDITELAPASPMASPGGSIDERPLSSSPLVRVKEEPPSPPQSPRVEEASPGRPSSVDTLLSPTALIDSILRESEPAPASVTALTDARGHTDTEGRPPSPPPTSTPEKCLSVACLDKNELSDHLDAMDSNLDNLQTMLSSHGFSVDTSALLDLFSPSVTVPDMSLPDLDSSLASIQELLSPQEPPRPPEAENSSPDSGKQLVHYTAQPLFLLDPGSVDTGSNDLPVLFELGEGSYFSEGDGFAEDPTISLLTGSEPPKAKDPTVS
Outline: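 HepG2 cells transfected with cis-promoter reporter units sensing endogenous transcription factor activity; reporter mRNA quantified 24 h post-dose by RT-PCR and capillary electrophoresis of 6-FAM-labelled products. Bidirectional fitting against DMSO.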

[12] = ATG_MRE_CIS: Attagene CIS-FACTORIAL HepG2 Assay for human Metal Responsive Element (MRE) (AID 2282954); conditions: HepG2 MRE cis-reporter transcription, Attagene multiplex; actives raise or lower the signal
Outline: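 Endogenous MRE-dependent transcription read as reporter mRNA in transiently transfected human HepG2 cells at 24 h. RNA reverse-transcribed, PCR-amplified, labelled and resolved by capillary electrophoresis; gain or loss relative to DMSO.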

[13] = ATG_PBREM_CIS: Attagene CIS-FACTORIAL HepG2 Assay for human Phenobarbital-responsive Enhancer Module (PBREM) (AID 2282955); conditions: HepG2 PBREM cis-reporter, Attagene multiplexed transcription; actives raise or lower the signal
Outline: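 Reporter mRNA read by RT-PCR, 6-FAM primer extension, HpaI digestion and capillary electrophoresis. Transfected HepG2 cells, 24 h compound exposure. Gain or loss of signal fitted bidirectionally relative to DMSO baseline.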

[14] = molecular target: Paired box protein Pax-6 (Homo sapiens) (UniProt P26367); experiment: ATG_Pax6_CIS: Attagene CIS-FACTORIAL HepG2 Assay for human Paired Box 6 (PAX6) (AID 2282956); conditions: HepG2 CIS-FACTORIAL PAX6 reporter transcription, RNA readout; actives raise or lower the signal
Sequence of Paired box protein Pax-6 (Homo sapiens) (P26367 whole entry, looked up): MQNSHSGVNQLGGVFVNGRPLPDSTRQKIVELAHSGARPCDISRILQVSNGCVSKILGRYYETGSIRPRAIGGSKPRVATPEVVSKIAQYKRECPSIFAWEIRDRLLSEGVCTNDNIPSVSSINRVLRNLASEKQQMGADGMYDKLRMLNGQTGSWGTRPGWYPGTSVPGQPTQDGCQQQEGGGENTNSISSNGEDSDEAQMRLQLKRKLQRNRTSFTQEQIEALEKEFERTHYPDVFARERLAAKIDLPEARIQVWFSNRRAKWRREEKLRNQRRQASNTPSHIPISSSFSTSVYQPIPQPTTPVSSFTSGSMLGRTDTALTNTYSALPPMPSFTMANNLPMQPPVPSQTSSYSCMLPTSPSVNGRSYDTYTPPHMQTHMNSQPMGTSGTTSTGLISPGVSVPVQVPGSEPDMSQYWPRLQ
Outline: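 Values derive from bidirectional curve fitting of reporter mRNA signal relative to DMSO. HepG2 cells bearing transfected cis-regulated MRTUs were exposed for 24 h; transcripts were read by RT-PCR and capillary electrophoresis.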

[15] = ATG_PXRE_CIS: Attagene CIS-FACTORIAL HepG2 Assay for human Pregnane X Receptor Element (PXRE) (AID 2282957); conditions: HepG2 Attagene CIS-FACTORIAL PXRE reporter, mRNA; actives raise or lower the signal
Outline: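 Endogenous transcription factor activity in HepG2 was gauged through induction of reporter mRNA driven by a cis-regulating promoter element, sampled 24 h post-treatment. Activity was fitted in both directions against DMSO negative control.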

[16] = molecular target: Bile acid receptor (Homo sapiens) (UniProt Q96RI1); experiment: ATG_IR1_CIS: Attagene CIS-FACTORIAL HepG2 Assay for human Nuclear Receptor Subfamily 1 Group H Member 4 (NR1H4), IR1 submotif (AID 2282946); conditions: IR1 reporter transcription, actives raise or lower the signal
Sequence of Bile acid receptor (Homo sapiens) (Q96RI1 whole entry, looked up): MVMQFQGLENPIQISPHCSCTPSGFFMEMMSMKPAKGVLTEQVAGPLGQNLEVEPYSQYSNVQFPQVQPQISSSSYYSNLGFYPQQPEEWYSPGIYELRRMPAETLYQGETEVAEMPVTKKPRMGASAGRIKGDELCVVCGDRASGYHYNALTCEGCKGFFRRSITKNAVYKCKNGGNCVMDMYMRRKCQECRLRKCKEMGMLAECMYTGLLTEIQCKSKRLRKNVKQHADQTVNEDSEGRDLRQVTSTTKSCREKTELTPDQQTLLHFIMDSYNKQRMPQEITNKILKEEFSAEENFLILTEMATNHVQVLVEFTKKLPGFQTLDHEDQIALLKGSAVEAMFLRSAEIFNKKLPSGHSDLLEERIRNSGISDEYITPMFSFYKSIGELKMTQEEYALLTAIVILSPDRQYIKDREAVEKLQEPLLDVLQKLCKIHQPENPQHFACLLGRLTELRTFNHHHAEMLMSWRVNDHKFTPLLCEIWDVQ
Outline: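 HepG2 cells transiently transfected with multiplexed cis-element reporter units read endogenous transcription factor activity. After 24 h compound exposure, reporter mRNA was quantified by RT-PCR, fluorescent labelling, HpaI digestion and capillary electrophoresis; bidirectional fitting versus DMSO baseline.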

[17] = ATG_GRE_CIS: Attagene CIS-FACTORIAL HepG2 Assay for human Glucocorticoid Response Elements (GRE) (AID 2282947); conditions: HepG2 GRE cis-reporter, Attagene multiplex mRNA; AC50: actives raise or lower the signal unless noted; outcome: actives raise or lower the signal unless noted
Outline: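 Reporter transcripts read by RT-PCR with capillary electrophoresis fluorescence after a 24 h chemical exposure of HepG2 cells transiently transfected with multiple cis-element reporter units. Gain or loss fitted against DMSO.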

[18] = ATG_ISRE_CIS: Attagene CIS-FACTORIAL HepG2 Assay for human Interferon Regulatory Factor 1 (IRF1) binding to an Interferon-Stimulated Response Element (ISRE) (AID 2282948); conditions: HepG2 ISRE cis-reporter (Attagene), mRNA transcription readout; actives raise or lower the signal
Outline: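 Signal reflects induction or loss of ISRE-linked reporter mRNA in transiently transfected HepG2 cells after a 24 h treatment, detected by fluorescent RT-PCR fragments on capillary electrophoresis and normalised to DMSO.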

[19] = molecular target: Hypoxia-inducible factor 1-alpha (Homo sapiens) (UniProt Q16665); experiment: ATG_HIF1a_CIS: Attagene CIS-FACTORIAL HepG2 Assay for human Hypoxia Inducible Factor 1 (HIF1A) (AID 2282951); conditions: HepG2 Attagene cis-factorial HIF1a reporter transcription; actives raise or lower the signal
Sequence of Hypoxia-inducible factor 1-alpha (Homo sapiens) (Q16665 whole entry, looked up): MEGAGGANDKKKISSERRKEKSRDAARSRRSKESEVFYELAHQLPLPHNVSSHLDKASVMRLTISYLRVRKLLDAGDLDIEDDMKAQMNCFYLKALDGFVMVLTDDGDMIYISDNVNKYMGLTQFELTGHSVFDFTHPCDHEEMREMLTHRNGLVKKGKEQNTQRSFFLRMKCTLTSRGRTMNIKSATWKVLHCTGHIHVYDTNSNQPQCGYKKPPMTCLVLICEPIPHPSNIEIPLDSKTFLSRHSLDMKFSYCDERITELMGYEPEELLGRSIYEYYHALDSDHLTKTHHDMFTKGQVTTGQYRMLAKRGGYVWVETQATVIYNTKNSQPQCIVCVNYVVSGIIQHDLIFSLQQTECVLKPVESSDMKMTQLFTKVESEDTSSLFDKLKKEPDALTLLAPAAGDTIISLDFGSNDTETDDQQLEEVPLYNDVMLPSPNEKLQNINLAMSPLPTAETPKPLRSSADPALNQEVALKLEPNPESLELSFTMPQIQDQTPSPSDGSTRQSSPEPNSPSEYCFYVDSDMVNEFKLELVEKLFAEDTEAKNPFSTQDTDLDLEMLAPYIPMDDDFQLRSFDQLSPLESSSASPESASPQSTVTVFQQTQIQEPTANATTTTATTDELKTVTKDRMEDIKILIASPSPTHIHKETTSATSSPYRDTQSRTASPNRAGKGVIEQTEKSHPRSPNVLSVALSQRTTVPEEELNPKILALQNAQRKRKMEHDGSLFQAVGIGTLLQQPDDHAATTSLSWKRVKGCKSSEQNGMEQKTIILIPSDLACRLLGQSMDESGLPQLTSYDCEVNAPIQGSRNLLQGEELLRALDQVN
Outline: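 RT-PCR/capillary electrophoresis fluorescence readout of reporter transcripts from endogenous-TF-driven cis elements in transfected HepG2 cells, 24 h exposure; activity fitted in both directions against DMSO controls.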

[20] = molecular target: Hepatocyte nuclear factor 6 (Homo sapiens) (UniProt Q9UBC0); experiment: ATG_HNF6_CIS: Attagene CIS-FACTORIAL HepG2 Assay for human Hepatocyte Nuclear Factor 6 (HNF6) (AID 2282952); conditions: HepG2 Attagene cis-factorial HNF6 reporter transcription; actives raise or lower the signal
Sequence of Hepatocyte nuclear factor 6 (Homo sapiens) (Q9UBC0 whole entry, looked up): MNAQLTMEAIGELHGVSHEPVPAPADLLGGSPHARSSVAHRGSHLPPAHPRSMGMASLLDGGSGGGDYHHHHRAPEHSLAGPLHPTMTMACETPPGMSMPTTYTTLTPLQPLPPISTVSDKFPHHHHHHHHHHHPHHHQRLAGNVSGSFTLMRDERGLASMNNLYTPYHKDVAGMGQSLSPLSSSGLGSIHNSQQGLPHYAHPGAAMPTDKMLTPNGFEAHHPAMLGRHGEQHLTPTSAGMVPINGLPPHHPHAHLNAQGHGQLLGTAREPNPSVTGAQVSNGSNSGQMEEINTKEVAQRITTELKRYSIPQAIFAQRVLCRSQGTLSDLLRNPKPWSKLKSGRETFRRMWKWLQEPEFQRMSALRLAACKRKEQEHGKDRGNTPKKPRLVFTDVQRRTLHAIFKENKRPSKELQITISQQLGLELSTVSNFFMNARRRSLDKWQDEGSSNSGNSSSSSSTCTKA
Outline: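 Endogenous transcription factor activity in human HepG2 liver cells was captured through cis-regulated reporter constructs. After 24 h treatment, reporter mRNA was measured by RT-PCR with capillary electrophoresis, and activity was fitted in both directions relative to DMSO.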

Measured: AC50

Cc1cc(=O)oc2cc(O)ccc12
inactive: [1] | [2] | [4] | [5] | [6] | [7] | [8] | [9] | [10] | [11] | [12] | [13] | [14]
active: [3] 41.8 µM and 58.5 µM | [13] 42.3 µM | [15] 8.35 µM and 25.5 µM

CCCCCCCCCCCC[N+](C)(C)CCCCCCCCCCCC
active: [4] 36.3 µM | [18] 100 µM | [12] 4.84 µM | [13] 25.3 µM
not listed: [8]
inactive: all other assays above

Clc1ccc(Nc2nnc(Cc3ccncc3)c3ccccc23)cc1
active: [1] 16 µM | [19] 15.8 µM | [20] 17.9 µM | [11] 75.2 µM | [12] 27.6 µM | [13] 8.51 µM | [14] 27 µM | [15] 1.45 µM
not listed: [8]
inactive: all other assays above

COc1cccc(O)c1
not listed: [8]
inactive: all other assays above
